For 38 compounds, growth results are on record in PubChem BioAssay (NCI).

This is part of a sample that, as a whole, favours compounds with a hit. Of some 83,000 tested, about 20% had one in any assay.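 The endpoint reported here, percent growth, reads 100 for growth as untreated, 0 for no net growth and -100 for all cells dead.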 Activity calls are given as the source filed them. Rule for the calls: active = growth percent below 10; inactive = the rest.

The subject of the assay is PC-3 prostate. The assay is described as follows: NCI-60 one-dose screen, 48 h (100 = growth as untreated, 0 = no growth, -100 = all killed). Particulars: 10 µM unless noted.
With `Clc1ccc([I+]c2ccc(Cl)cc2Cl)c(Cl)c1`, the growth was 9.9% (active). As for `Cc1ccc(C2=NN(c3ccc(S(N)(=O)=O)cc3)C(c3cn(-c4ccccc4)nc3-c3ccccc3)C2)cc1` (stereo not drawn), the figure is 32.3% (inactive). Regarding `N#CC1=C(N)OC2=C(C(=O)CCC2)C1c1ccco1` (stereo not drawn), the growth is 102% (inactive).

`COC1=CC(c2ccc[nH]2)=N/C1=C\c1[nH]c(C)c(C(=O)CCCCC(=O)Oc2ccc3c(c2)CCC2C3CC[C@]3(C)[C@@H](O)CC[C@@H]23)c1C` (stereo partly drawn): the growth was 42.9% (inactive). In the case of `COc1ccc(NC(=O)CSc2nc3ccccc3c(=O)n2Cc2cc(OC)c(OC)c(OC)c2)cc1`, the growth is 85.1% (inactive). With `Nc1c(C(=O)Nc2c(Cl)cccc2Cl)sc2nc3c(cc12)CCCCC3`, the growth is 70.6% (inactive). Then `O=C(CN1CCN(c2cc3c(cc2F)c(=O)c(C(=O)O)cn3C2CC2)CC1)Nc1ccc(C(=O)/C=C/c2ccccc2)cc1`, with 55.2% (inactive); and `COc1cc(/C=C/C(=O)c2ccc(NC(=O)CN3CCN(c4cc5c(cc4F)c(=O)c(C(=O)O)cn5C4CC4)CC3)cc2)cc(OC)c1OC`, with 21.5% (inactive); and `NC(=O)c1c(NC(=O)c2ccc(OCC3CCCO3)cc2)sc2c1CCCC2` (stereo not drawn), with 74.4% (inactive). As to `COc1ccc(/C=C/C(=O)OCC(=O)NNC(=O)c2ccccc2)cc1OC`, the growth is 97.3% (inactive). Consider `Cc1sc(N=Nc2ccc(N(C)C)cc2)[n+]([O-])c1C`, for which the growth was 95.2% (inactive). Turning to `O=C(/C=C/c1ccccc1)n1c(-c2ccc(Cl)cc2)nc2ccccc21`, the growth is 6.09% (active). Then `COC(=O)[C@H]1[C@H](OC)[C@@H](OC(=O)/C=C/c2ccncc2)CC2CN3CCc4c([nH]c5cc(OC)ccc45)[C@@H]3C[C@@H]21` (stereo partly drawn), with 56% (inactive). Then `O=C1Nc2ccc(Br)cc2C1=N/C=c1\[nH]c(=O)/c(=C/c2ccc(Cl)cc2)s1`, with 92% (inactive); and `Nc1c(C(=O)Nc2cccc(C(F)(F)F)c2)sc2nc3c(cc12)CCCCC3`, with 53% (inactive); and `COc1cc(/C=C2\C=C(c3ccc(F)cc3)N(Cc3ccccc3)C2=O)cc(OC)c1OC`, with 32.7% (inactive). Take `Clc1nc(Cl)c2ncn(C/C=C/Cn3cnc4c(Cl)nc(Cl)nc43)c2n1`: the growth was 66.6% (inactive).

For `NC(C(=O)O)C(O)c1ccc(OCc2ccccc2)c(OCc2ccccc2)c1` (stereo not drawn), the growth is 89.1% (inactive).

For `Nc1c(C(=O)Nc2ccccc2)sc2nc3c(cc12)CCC3`, the growth is 81% (inactive). Then `COc1ccc(/C=C/c2cc(N3CCOCC3)c3cc(F)c(F)cc3n2)cc1OC`, with 38.7% (inactive); and `O=[N+]([O-])c1cccc(-c2cc(-c3cc(Br)ccc3O)[nH]n2)c1`, with 13% (inactive). As for `COC1=CC(c2ccc[nH]2)=N/C1=C\c1[nH]c(C)c(C(=O)CCC(=O)Oc2ccc3c(c2)CCC2C3CC[C@]3(C)[C@@H](O)CC[C@@H]23)c1C` (stereo partly drawn), the growth was 17.8% (inactive). Then `COc1ccc(C2=NN(c3ccc(S(N)(=O)=O)cc3)C(c3cn(-c4ccccc4)nc3-c3ccc(Cl)cc3)C2)cc1` (stereo not drawn), with 66.7% (inactive). Then `COc1cc(CCn2nnc3c(NCCCCO)ncnc32)cc(OC)c1`, with 88.3% (inactive); and `Clc1ccc(-c2nc(-c3ccco3)cn3ccnc23)cc1`, with 60.2% (inactive); and `O=C(c1ccncc1)N1N=C(c2ccc(Cl)cc2)CC1c1c[nH]c2ccccc12` (stereo not drawn), with 82.8% (inactive).

For the compound `COc1ccc(-c2cn[nH]c2-c2cc(OC)c3c(c2)OCCO3)cc1`, the growth is 28.4% (inactive). For the compound `O=S(=O)(c1ccccc1)n1ccc(-c2ccc3c(c2)CCO3)n1`, the growth was 84.2% (inactive). Then `COC1=CC(c2ccc[nH]2)=N/C1=C\c1[nH]c(C)c(C(=O)CCCCC(=O)NCc2ccccc2)c1C`, with -13.9% (active); and `Nc1c(C(=O)Nc2cccc([N+](=O)[O-])c2)sc2nc3c(cc12)C(O)CCC3` (stereo not drawn), with 57.2% (inactive); and `COc1cccc(NC(=O)c2sc3nc4c(cc3c2N)CCCC4)c1`, with 19.2% (inactive).

In the case of `O=C(Nc1cccc(C(F)(F)F)c1)Nc1ccc(OCc2nnc(-c3ccccc3)o2)c(F)c1`, the growth is 5.14% (active). As for `CC(=O)Nc1nc(C(=O)N2N=C(C)/C(=C/c3ccc(Cl)cc3)C2=O)cs1`, the figure is 98% (inactive). Then `COc1cc(C(=O)OCCCCCCCCCCC[P+](c2ccccc2)(c2ccccc2)c2ccccc2)ccc1O`, with -22.3% (active); and `O=C(NCCCN1CCN(CCCNC(=O)C2CCCCC2)CC1)C1CCCCC1`, with 91.3% (inactive). On to `COc1cc2c(cc1OC)C1(C)N(CC2)C(=O)OC1(C)C` (stereo not drawn), for which the growth was 97.3% (inactive). As for `CCCCCc1c(C)[nH]c(/C=c2\[nH]/c(=C3/C=c4ccccc4=N3)cc2OC)c1C`, the figure is -6.91% (active); as for `COc1cc(-c2n[nH]nc2-c2ccc3c(c2)OCCO3)cc(OC)c1OC`, 16.5% (inactive).
